The source of these data is PMC11006913.

Holding throughout (assay): PBM; 200 nM protein, PBS
Common to all, as to conditions: dsDNA, one strand shown

Assay [1] has as its target HESX1 (Homo sapiens, UniProt Q9UBX0 95-180, R165K).
The target in assay [2] is SHOX (Homo sapiens, UniProt O15266 103-189).
In assay [3] the target is HESX1 (Homo sapiens, UniProt Q9UBX0 95-180).
Another assay deals with MSX2 (Homo sapiens, UniProt P35548 130-214, R199I).
Assay [4] deals with ALX1 (Homo sapiens, UniProt Q15699 118-204, L144V).
Sequence of ALX1 (Homo sapiens, UniProt Q15699 118-204, L144V) (Q15699 118-204 L144V): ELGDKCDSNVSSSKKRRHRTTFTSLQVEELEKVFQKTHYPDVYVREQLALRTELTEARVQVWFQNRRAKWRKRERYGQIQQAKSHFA
In assay [5] the target is SHOX (Homo sapiens, UniProt O15266 103-189, R173C).
Sequence of SHOX (Homo sapiens, UniProt O15266 103-189, R173C) (O15266 103-189 R173C): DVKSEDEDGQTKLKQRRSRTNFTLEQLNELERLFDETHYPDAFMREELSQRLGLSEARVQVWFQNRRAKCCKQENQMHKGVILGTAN
Assay [6] concerns the target ALX1 (Homo sapiens, UniProt Q15699 118-204, L144R).
In assay [7] the target is PROP1 (Homo sapiens, UniProt O75360 56-141).
Sequence of PROP1 (Homo sapiens, UniProt O75360 56-141) (O75360 56-141): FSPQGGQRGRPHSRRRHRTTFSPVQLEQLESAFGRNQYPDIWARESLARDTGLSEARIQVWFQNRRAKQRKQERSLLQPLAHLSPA
Assay [8] addresses HESX1 (Homo sapiens, UniProt Q9UBX0 95-180, R109Q).
Assay [9] concerns the target PROP1 (Homo sapiens, UniProt O75360 56-141, R99H).
For assay [10], the target named is HESX1 (Homo sapiens, UniProt Q9UBX0 95-180, P111T).
Sequence of HESX1 (Homo sapiens, UniProt Q9UBX0 95-180, P111T) (Q9UBX0 95-180 P111T): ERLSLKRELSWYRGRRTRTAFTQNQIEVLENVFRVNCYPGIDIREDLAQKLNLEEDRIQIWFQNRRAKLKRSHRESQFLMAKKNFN
In assay [11] the target is PROP1 (Homo sapiens, UniProt O75360 56-141, F88S).
Sequence of PROP1 (Homo sapiens, UniProt O75360 56-141, F88S) (O75360 56-141 F88S): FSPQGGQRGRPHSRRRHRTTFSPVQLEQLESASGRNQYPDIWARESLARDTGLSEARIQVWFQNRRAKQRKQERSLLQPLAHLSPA
Assay [12] has as its target HESX1 (Homo sapiens, UniProt Q9UBX0 95-180, F115L).
Assay [13] has as its target ALX1 (Homo sapiens, UniProt Q15699 118-204).
In the next assay the target is ALX4 (Homo sapiens, UniProt Q9H161 200-286, Q225E).
Sequence of ALX4 (Q9H161 200-286 Q225E): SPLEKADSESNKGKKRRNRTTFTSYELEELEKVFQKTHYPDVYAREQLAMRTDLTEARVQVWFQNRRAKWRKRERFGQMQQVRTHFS
The target in assay [14] is ALX3 (Homo sapiens, UniProt O95076 139-225, N203Q).
Sequence of ALX3 (Homo sapiens, UniProt O95076 139-225, N203Q) (O95076 139-225 N203Q): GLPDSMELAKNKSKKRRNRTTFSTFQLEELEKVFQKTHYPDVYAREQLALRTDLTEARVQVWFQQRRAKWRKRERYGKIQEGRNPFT
For assay [15], the target named is ALX3 (Homo sapiens, UniProt O95076 139-225).
Sequence of ALX3 (Homo sapiens, UniProt O95076 139-225) (O95076 139-225): as the sequence (O95076 139-225 N203Q) above, with Q65N counted along it
Assay [16] deals with ALX3 (Homo sapiens, UniProt O95076 139-225, L168Q).
Sequence of ALX3 (Homo sapiens, UniProt O95076 139-225, L168Q) (O95076 139-225 L168Q): as the sequence (O95076 139-225 N203Q) above, with L30Q, Q65N counted along it
In assay [17] the target is ALX3 (Homo sapiens, UniProt O95076 139-225, L168V).
Sequence of ALX3 (Homo sapiens, UniProt O95076 139-225, L168V) (O95076 139-225 L168V): as the sequence (O95076 139-225 N203Q) above, with L30V, Q65N counted along it
In assay [18] the target is ALX3 (Homo sapiens, UniProt O95076 139-225, N203S).
Sequence of ALX3 (Homo sapiens, UniProt O95076 139-225, N203S) (O95076 139-225 N203S): as the sequence (O95076 139-225 N203Q) above, with Q65S counted along it

Sequence of SHOX (Homo sapiens, UniProt O15266 103-189) (O15266 103-189): as the sequence (O15266 103-189 R173C) above, with C71R counted along it
Sequence of ALX1 (Homo sapiens, UniProt Q15699 118-204, L144R) (Q15699 118-204 L144R): as the sequence (Q15699 118-204 L144V) above, with V27R counted along it
Sequence of HESX1 (Homo sapiens, UniProt Q9UBX0 95-180, R109Q) (Q9UBX0 95-180 R109Q): as the sequence (Q9UBX0 95-180 P111T) above, with R15Q, T17P counted along it
Sequence of ALX1 (Homo sapiens, UniProt Q15699 118-204) (Q15699 118-204): as the sequence (Q15699 118-204 L144V) above, with V27L counted along it
Sequence of HESX1 (Homo sapiens, UniProt Q9UBX0 95-180, F115L) (Q9UBX0 95-180 F115L): as the sequence (Q9UBX0 95-180 P111T) above, with T17P, F21L counted along it
Sequence of MSX2 (P35548 130-214 R199I): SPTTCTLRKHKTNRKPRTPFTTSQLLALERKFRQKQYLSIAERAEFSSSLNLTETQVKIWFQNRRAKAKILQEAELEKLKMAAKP
Sequence of PROP1 (Homo sapiens, UniProt O75360 56-141, R99H) (O75360 56-141 R99H): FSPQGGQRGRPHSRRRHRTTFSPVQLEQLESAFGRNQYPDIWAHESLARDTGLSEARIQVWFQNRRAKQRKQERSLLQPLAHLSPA
Sequence of HESX1 (Homo sapiens, UniProt Q9UBX0 95-180, R165K) (Q9UBX0 95-180 R165K): as the sequence (Q9UBX0 95-180 P111T) above, with T17P, R71K counted along it
Sequence of HESX1 (Homo sapiens, UniProt Q9UBX0 95-180) (Q9UBX0 95-180): as the sequence (Q9UBX0 95-180 P111T) above, with T17P counted along it

With ACAATTAG, the binding signal in the assay with HESX1 [1] was 11.8 upbm affinity estimate (log intensity, higher = more binding, comparable within an allelic series); with SHOX [2] it was 11.6 upbm affinity estimate (log intensity, higher = more binding, comparable within an allelic series); in the assay with HESX1 [3], 12.1 upbm affinity estimate (log intensity, higher = more binding, comparable within an allelic series); in the assay with MSX2 it was 12.6 upbm affinity estimate (log intensity, higher = more binding, comparable within an allelic series); with ALX1 [4], 11.2 upbm affinity estimate (log intensity, higher = more binding, comparable within an allelic series); with SHOX [5], 9.13 upbm affinity estimate (log intensity, higher = more binding, comparable within an allelic series). Also, the binding signal with ALX1 [6] was 10.8 upbm affinity estimate (log intensity, higher = more binding, comparable within an allelic series); with PROP1 [7], 11.1 upbm affinity estimate (log intensity, higher = more binding, comparable within an allelic series); with HESX1 [8] it was 8.66 upbm affinity estimate (log intensity, higher = more binding, comparable within an allelic series); with PROP1 [9], 11 upbm affinity estimate (log intensity, higher = more binding, comparable within an allelic series); in the assay with HESX1 [10], 10.4 upbm affinity estimate (log intensity, higher = more binding, comparable within an allelic series); in the assay with PROP1 [11] it was 7.51 upbm affinity estimate (log intensity, higher = more binding, comparable within an allelic series). For the same sequence, the binding signal is 7.42 upbm affinity estimate (log intensity, higher = more binding, comparable within an allelic series) with HESX1 [12] and 12 upbm affinity estimate (log intensity, higher = more binding, comparable within an allelic series) with ALX1 [13].
As for AATTAACT, the binding signal with HESX1 [1] is 12.1 upbm affinity estimate (log intensity, higher = more binding, comparable within an allelic series); in the assay with SHOX [2], 11.8 upbm affinity estimate (log intensity, higher = more binding, comparable within an allelic series); with ALX4 it was 13.4 upbm affinity estimate (log intensity, higher = more binding, comparable within an allelic series); with HESX1 [3] it was 12.2 upbm affinity estimate (log intensity, higher = more binding, comparable within an allelic series); with MSX2 it was 12.4 upbm affinity estimate (log intensity, higher = more binding, comparable within an allelic series); with ALX1 [4] it was 11.7 upbm affinity estimate (log intensity, higher = more binding, comparable within an allelic series). For the same sequence, the binding signal is 8.48 upbm affinity estimate (log intensity, higher = more binding, comparable within an allelic series) in the assay with ALX3 [14]; 9.37 upbm affinity estimate (log intensity, higher = more binding, comparable within an allelic series) with SHOX [5]; 11.4 upbm affinity estimate (log intensity, higher = more binding, comparable within an allelic series) in the assay with ALX1 [6]; 12.5 upbm affinity estimate (log intensity, higher = more binding, comparable within an allelic series) with ALX3 [15]; 11.5 upbm affinity estimate (log intensity, higher = more binding, comparable within an allelic series) with PROP1 [7]; 9.2 upbm affinity estimate (log intensity, higher = more binding, comparable within an allelic series) in the assay with HESX1 [8]. In addition, the binding signal with PROP1 [9] is 11.4 upbm affinity estimate (log intensity, higher = more binding, comparable within an allelic series); with ALX3 [16], 10.7 upbm affinity estimate (log intensity, higher = more binding, comparable within an allelic series); with HESX1 [10], 10.7 upbm affinity estimate (log intensity, higher = more binding, comparable within an allelic series); with ALX3 [17], 10.2 upbm affinity estimate (log intensity, higher = more binding, comparable within an allelic series); in the assay with PROP1 [11], 7.8 upbm affinity estimate (log intensity, higher = more binding, comparable within an allelic series); in the assay with HESX1 [12], 7.81 upbm affinity estimate (log intensity, higher = more binding, comparable within an allelic series). The binding signal with ALX1 [13] is 12.3 upbm affinity estimate (log intensity, higher = more binding, comparable within an allelic series); with ALX3 [18] it was 8.69 upbm affinity estimate (log intensity, higher = more binding, comparable within an allelic series).
As to AATTATAA, the binding signal in the assay with HESX1 [1] is 11.6 upbm affinity estimate (log intensity, higher = more binding, comparable within an allelic series); with SHOX [2], 11.4 upbm affinity estimate (log intensity, higher = more binding, comparable within an allelic series); with ALX4, 13.1 upbm affinity estimate (log intensity, higher = more binding, comparable within an allelic series); with HESX1 [3], 11.7 upbm affinity estimate (log intensity, higher = more binding, comparable within an allelic series); with MSX2, 12.4 upbm affinity estimate (log intensity, higher = more binding, comparable within an allelic series); with ALX1 [4] it was 11.5 upbm affinity estimate (log intensity, higher = more binding, comparable within an allelic series). For the same sequence, the binding signal in the assay with ALX3 [14] is 8.51 upbm affinity estimate (log intensity, higher = more binding, comparable within an allelic series); in the assay with SHOX [5], 9.09 upbm affinity estimate (log intensity, higher = more binding, comparable within an allelic series); in the assay with ALX1 [6], 11.2 upbm affinity estimate (log intensity, higher = more binding, comparable within an allelic series); with ALX3 [15], 12.4 upbm affinity estimate (log intensity, higher = more binding, comparable within an allelic series); with PROP1 [7], 11 upbm affinity estimate (log intensity, higher = more binding, comparable within an allelic series); with HESX1 [8], 8.29 upbm affinity estimate (log intensity, higher = more binding, comparable within an allelic series). Further, the binding signal with PROP1 [9] was 10.8 upbm affinity estimate (log intensity, higher = more binding, comparable within an allelic series); with ALX3 [16] it was 10.4 upbm affinity estimate (log intensity, higher = more binding, comparable within an allelic series); in the assay with HESX1 [10], 10.4 upbm affinity estimate (log intensity, higher = more binding, comparable within an allelic series); with ALX3 [17], 9.95 upbm affinity estimate (log intensity, higher = more binding, comparable within an allelic series); with PROP1 [11] it was 7.93 upbm affinity estimate (log intensity, higher = more binding, comparable within an allelic series); with HESX1 [12] it was 7.89 upbm affinity estimate (log intensity, higher = more binding, comparable within an allelic series). Further, the binding signal with ALX1 [13] was 12.1 upbm affinity estimate (log intensity, higher = more binding, comparable within an allelic series); with ALX3 [18], 8.6 upbm affinity estimate (log intensity, higher = more binding, comparable within an allelic series).
With CTTGCGGC, the binding signal with HESX1 [1] was 6.55 upbm affinity estimate (log intensity, higher = more binding, comparable within an allelic series); with SHOX [2] it was 7.11 upbm affinity estimate (log intensity, higher = more binding, comparable within an allelic series); with HESX1 [3], 6.49 upbm affinity estimate (log intensity, higher = more binding, comparable within an allelic series); with SHOX [5], 7.22 upbm affinity estimate (log intensity, higher = more binding, comparable within an allelic series); with HESX1 [8] it was 6.47 upbm affinity estimate (log intensity, higher = more binding, comparable within an allelic series); with HESX1 [10] it was 6.52 upbm affinity estimate (log intensity, higher = more binding, comparable within an allelic series). Further, the binding signal with HESX1 [12] was 6.53 upbm affinity estimate (log intensity, higher = more binding, comparable within an allelic series).
On to AATTAAGA, for which the binding signal was 11.6 upbm affinity estimate (log intensity, higher = more binding, comparable within an allelic series) with HESX1 [1]; 11.7 upbm affinity estimate (log intensity, higher = more binding, comparable within an allelic series) in the assay with SHOX [2]; 12.8 upbm affinity estimate (log intensity, higher = more binding, comparable within an allelic series) with ALX4; 11.6 upbm affinity estimate (log intensity, higher = more binding, comparable within an allelic series) with HESX1 [3]; 11.7 upbm affinity estimate (log intensity, higher = more binding, comparable within an allelic series) with ALX1 [4]; 8.44 upbm affinity estimate (log intensity, higher = more binding, comparable within an allelic series) with ALX3 [14]. Moreover, the binding signal with SHOX [5] was 9.59 upbm affinity estimate (log intensity, higher = more binding, comparable within an allelic series); with ALX1 [6], 11.3 upbm affinity estimate (log intensity, higher = more binding, comparable within an allelic series); in the assay with ALX3 [15], 12.4 upbm affinity estimate (log intensity, higher = more binding, comparable within an allelic series); with PROP1 [7], 11.2 upbm affinity estimate (log intensity, higher = more binding, comparable within an allelic series); with HESX1 [8], 9.03 upbm affinity estimate (log intensity, higher = more binding, comparable within an allelic series); with PROP1 [9] it was 10.9 upbm affinity estimate (log intensity, higher = more binding, comparable within an allelic series). The binding signal is 10.4 upbm affinity estimate (log intensity, higher = more binding, comparable within an allelic series) with ALX3 [16]; 10.5 upbm affinity estimate (log intensity, higher = more binding, comparable within an allelic series) with HESX1 [10]; 9.95 upbm affinity estimate (log intensity, higher = more binding, comparable within an allelic series) with ALX3 [17]; 7.71 upbm affinity estimate (log intensity, higher = more binding, comparable within an allelic series) with PROP1 [11]; 7.79 upbm affinity estimate (log intensity, higher = more binding, comparable within an allelic series) in the assay with HESX1 [12]; 12.1 upbm affinity estimate (log intensity, higher = more binding, comparable within an allelic series) with ALX1 [13]. For the same sequence, in the assay with ALX3 [18], the binding signal is 8.55 upbm affinity estimate (log intensity, higher = more binding, comparable within an allelic series).
